Source: PubChem BioAssay (National Center for Advancing Translational Sciences (NCATS))
Giardia killer: Giardia lamblia killing | Giardia lamblia trophozoite viability | AID 540267 | actives 0.15% (n = 340,000) | activity change, % at 7.66 µM, hits read low; in the data active = activity change below about -80%; inconclusive = between about -30% and that limit;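 note: parasites exposed to compound for two days anaerobically before the ATP read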
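Trophozoite viability was measured as ATP-dependent luminescence, read 15-30 min after reagent addition. Before that, parasites at 100 cells/well were exposed to compounds for 48 h, anaerobically, at 37 deg C.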
BRCA1 expr act: BRCA1 expression activation | MCF7-BRCA1-FFLuc reporter, luminescence, 48 h; response scale: scaled: vehicle 0%, 10 µM genistein 100% | Potency, µM (series often up to 46.1 µM), usual class: activators | actives 1.1% (n = 380,000) | AID 624202; note: nearly all actives have a fitted effect of over 80% in size
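Quantitative HTS in MCF7 cells stably reporting BRCA1 expression via firefly luciferase. Compound treatment lasts 48 h at 37 °C in phenol-red free MEM. Activation is expressed relative to genistein at 10 microM and DMSO.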
p53 reactivation: restores transcriptional activity of mutant p53; AID 504706; actives 0.063% (n = 320,000); H1299 p53-A138V BP100-luciferase reporter, luminescence, 24 h; Potency, µM (top dose mostly 92.2 µM), hits mostly activators; note: nearly all actives have a fitted effect of over 45% in size
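p53-null H1299 cells stably carrying temperature-sensitive p53-A138V and a BP100-luciferase reporter were pinned with compounds (4-point, 1:5 series) and held 24 hrs at 37 deg C. Luminescence was read 10 min after detection reagent.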
ELG1 DNA repair: blocks ELG1-dependent DNA repair in HEK293T cells. HEK293T ELG1-luciferase reporter, luminescence, 16 h; DNA damage induced by 5-fluorouridine. Potency, µM (doses to about 46.1 µM), usual class: inhibitors. actives 2.3% (n = 330,000); note: nearly all actives have a fitted effect of over 55% in size
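Step one: seed 2,000 cells per well. Step two: pin-transfer compound or DMSO alongside 5-fluorouridine. Step three: incubate 16 hr, 37 °C, 5% CO2. Step four: add ONE-Glo, wait 30 min, read luminescence.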
VP16 counter: inhibits Gal4-VP16 luciferase reporter, ROR gamma counter-screen. Drosophila S2 Gal4-VP16 UAS-luciferase, luminescence, 20 h. Potency, µM (highest dose often 53.6 µM), hits mostly inhibitors. actives 3.5% (n = 310,000);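 note: Gal4-VP16 expression switched on by copper sulfate through the metallothionein promoter; nearly all actives have a fitted effect of over 50% in size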
RORgamma inh: blocks mouse ROR gamma transcriptional activity; P51450; Drosophila S2 Gal4-RORgamma UAS-luciferase reporter, 20 h; Potency, µM (highest dose often 53.6 µM), usual class: inhibitors; actives 5.4% (n = 310,000); AID 2551; note: nearly all actives have a fitted effect of over 60% in size
Target sequence (P51450 whole entry, looked up, the tested form may be a part): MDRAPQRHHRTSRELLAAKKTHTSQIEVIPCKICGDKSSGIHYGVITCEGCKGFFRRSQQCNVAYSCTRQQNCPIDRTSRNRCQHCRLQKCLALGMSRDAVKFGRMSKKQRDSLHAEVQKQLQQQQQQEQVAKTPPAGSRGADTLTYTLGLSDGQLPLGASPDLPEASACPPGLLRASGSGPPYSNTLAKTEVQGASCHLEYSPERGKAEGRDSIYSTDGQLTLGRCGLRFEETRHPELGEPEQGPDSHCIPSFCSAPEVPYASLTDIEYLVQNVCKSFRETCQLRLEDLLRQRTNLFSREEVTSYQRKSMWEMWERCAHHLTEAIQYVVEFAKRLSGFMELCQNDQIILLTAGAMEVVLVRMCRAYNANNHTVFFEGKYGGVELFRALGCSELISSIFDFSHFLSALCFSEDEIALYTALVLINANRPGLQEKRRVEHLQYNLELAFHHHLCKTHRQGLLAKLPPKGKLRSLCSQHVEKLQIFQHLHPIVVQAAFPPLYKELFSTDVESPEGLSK
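Compounds are pin-transferred onto Drosophila Schneider cells expressing a copper-inducible Gal4–ROR gamma transactivation domain fusion. After 1 hr, copper sulfate is added to 700 uM final; luciferase is read 20 hr later.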
Large screens that a line does not name were inactive. Sampled rows, rich in hits. Any-hit rate of the full collection: about 7.6%. Unless noted, calls come from the whole dose curve; as a rule, active = well fitted curve in the direction sought with a large enough effect; inconclusive = small, poorly fitted or top-dose-only effect, or another doubt; inactive = no such curve, though single readings can be large; an effect the other way counts as inactive or inconclusive.

N/C(Cc1ccc([N+](=O)[O-])cc1)=N\OC(=O)CC1CCCCC1	VP16 counter 13µM, RORgamma inh 13µM
COc1cccc(/C=C/C(=O)OCC(=O)N2c3ccccc3CC2C)c1OC (configuration not stated)	none (no result: VP16 counter, RORgamma inh)
O=C1CN(C(=O)c2ccc(Br)o2)C(c2ccc(F)cc2)c2cc(Cl)ccc2N1 (configuration not stated)	ELG1 DNA repair inconclusive, RORgamma inh inconclusive
c1ccc(Nc2ncnc3ccc(-c4ccoc4)cc23)cc1	none (no result: Giardia killer, BRCA1 expr act, p53 reactivation, ELG1 DNA repair)
NC1=NN=C(N2N=C(c3ccc(Br)cc3)CC2(O)C(F)(F)F)n2ncnc2C1 (configuration not stated)	VP16 counter 17.8µM, RORgamma inh inconclusive
Nc1ccccc1C(=O)N=Nc1[nH]c(N)c2ccccc12	p53 reactivation inconclusive, ELG1 DNA repair inconclusive, RORgamma inh inconclusive
CC(C)(C)C1=CC(=O)C(=O)C(C(C)(C)C)=C1	ELG1 DNA repair inconclusive, VP16 counter 12.6µM, RORgamma inh 10µM
CCC(C)n1c(OC)nc2c1c(=O)n(C)c(=O)n2C (configuration not stated)	none
CCC(C)N(C(=O)c1csnn1)C(C(=O)NCc1ccc(F)cc1)c1ccccc1 (configuration not stated)	none
CN(CC1CCCO1)S(=O)(=O)c1ccc(C(=O)NCc2ccccc2)cc1 (configuration not stated)	ELG1 DNA repair inconclusive
O=C(CCl)N(Cc1cc(=O)[nH]c2ccccc12)c1ccccc1	ELG1 DNA repair 13µM, VP16 counter inconclusive, RORgamma inh inconclusive
Cc1onc(-c2ccccc2)c1C(=O)N/N=C/c1cccs1	VP16 counter inconclusive, RORgamma inh inconclusive
Cc1c(-c2ccccc2)oc2c(C(=O)OCC(=O)Nc3ccc(F)cc3)cccc2c1=O	ELG1 DNA repair 10µM, VP16 counter inconclusive
Cc1cc(C(=O)COc2ncnc3sccc23)c(C)n1C1CC1	BRCA1 expr act 8.9µM, p53 reactivation inconclusive, ELG1 DNA repair inconclusive
CCN(CC)C(=O)c1ccc(-c2ccccc2)cc1	ELG1 DNA repair inconclusive
COc1ccc(C(=O)Nc2nc(CC(=O)NCc3ccc(F)cc3)cs2)cc1	ELG1 DNA repair inconclusive (no result: VP16 counter, RORgamma inh)
CCOc1ccc(S(=O)(=O)Nc2cccc(N(C)S(C)(=O)=O)c2)cc1	none
CCCCCCC(C)NC(=S)Nc1cc(S(=O)(=O)N(C)C)ccc1C (configuration not stated)	VP16 counter inconclusive, RORgamma inh 13µM
O=C(O)c1ccccc1C(=O)NC1CCCCNC1=O (configuration not stated)	none
CC(=O)Nc1ccc(S(=O)(=O)NCCc2c[nH]c3ccc(C)cc23)cc1	none
COc1cc(C(=S)N2CCOCC2)ccc1OC(=O)/C=C/c1ccco1	Giardia killer inconclusive, VP16 counter 17.8µM, RORgamma inh inconclusive
Cn1c(=O)c(C(=O)NNC(=O)c2cccc(Cl)c2)c(O)c2ccccc21	VP16 counter 18µM, RORgamma inh 14µM
CCCCN(C)C(=O)c1cn(C)c2ccc(S(=O)(=O)N3CCC(C)CC3)cc2c1=O	none
CC(=O)Nc1cccc(NC(=O)c2ccccc2OCc2ccccc2)c1	ELG1 DNA repair inconclusive, RORgamma inh inconclusive
CCC1Oc2ccc(C)cc2N(CC(=O)N(Cc2ccc(C)o2)C2CC(C)(C)NC(C)(C)C2)C1=O (configuration not stated)	RORgamma inh inconclusive
COC(=O)c1cc(NC(=O)c2cc(-c3ccc(OC)cc3)oc2C(F)(F)F)ccc1N1CCOCC1	ELG1 DNA repair 23.1µM, VP16 counter inconclusive
CCCc1nnc(NC(=O)c2nc(S(=O)(=O)Cc3ccc(C)cc3)ncc2Cl)s1	VP16 counter inconclusive, RORgamma inh inconclusive
N#CCCN(C(=O)COC(=O)c1ccc(S(=O)(=O)N2CCCC2)cc1)c1cccc(Cl)c1	ELG1 DNA repair inconclusive (no result: VP16 counter, RORgamma inh)
COc1ccc(Nc2nnc(SCC(=O)/C=C3/N(C)c4ccccc4C3(C)C)s2)cc1	ELG1 DNA repair 25.9µM, VP16 counter inconclusive
O=C(NCCc1c[nH]c2ccccc12)C(=O)NCC1OCCCN1S(=O)(=O)c1ccc(F)cc1 (configuration not stated)	ELG1 DNA repair inconclusive
CC(=O)c1cccc(NS(=O)(=O)c2ccc(C(=O)Nc3ccccc3)cc2)c1	VP16 counter 10µM, RORgamma inh inconclusive
COc1cccc(/C=N/n2nnnc2N)c1	none
CCCC1C2C(=O)N(c3cccc(C)c3)C(=O)C2ON1c1ccccc1 (configuration not stated)	none
CC(Cc1cccs1)NC(=O)Nc1ccc([N+](=O)[O-])cc1 (configuration not stated)	BRCA1 expr act 5.6µM, RORgamma inh inconclusive
Cc1occc1-c1nc(-c2ccccn2)no1	ELG1 DNA repair inconclusive, VP16 counter inconclusive, RORgamma inh 12.6µM
CCN=C1S/C(=C\c2sccc2C)C(=O)N1CC	BRCA1 expr act inconclusive, p53 reactivation inconclusive, ELG1 DNA repair inconclusive, VP16 counter inconclusive
Cc1cc(N(C)C)nc(Nc2ccccc2)n1	p53 reactivation inconclusive, ELG1 DNA repair 15µM (no result: VP16 counter, RORgamma inh)
COCC(=O)n1nc(-c2ccccc2)nc1NCc1cccs1	BRCA1 expr act 10µM, ELG1 DNA repair inconclusive, VP16 counter inconclusive
O=C1/C(=C/c2ccccc2)SC(=S)N1C1CCS(=O)(=O)C1 (configuration not stated)	ELG1 DNA repair inconclusive, VP16 counter inconclusive
CC(C)Oc1ccc(C(=O)Nc2cccc(S(=O)(=O)N3CCCC3)c2)cc1	ELG1 DNA repair 23.1µM (no result: VP16 counter, RORgamma inh)
S=C(Nc1ccc(Cl)cc1)NN1CCOCC1	VP16 counter inconclusive, RORgamma inh 11.2µM
CCCC(=O)N1CCC1(C)C(=O)NS(=O)(=O)c1ccccc1 (configuration not stated)	none (no result: Giardia killer, p53 reactivation, ELG1 DNA repair, VP16 counter, RORgamma inh)
O=C(Nc1nc2ccccc2[nH]1)c1ccc(Cl)c(S(=O)(=O)N2CCCC2)c1	p53 reactivation inconclusive, ELG1 DNA repair inconclusive, VP16 counter 8.9µM, RORgamma inh 6.3µM
COc1cc2nc(NCCC(C)C)n3nc(-c4ccccc4)nc3c2cc1OC	none (no result: Giardia killer, p53 reactivation, ELG1 DNA repair, VP16 counter, RORgamma inh)
CCOc1ccc(C(=O)OCC(=O)NCCNC(=O)COC(=O)c2ccc(OCC)cc2)cc1	none
O=C(CCCn1c(=S)[nH]c2cc3c(cc2c1=O)OCO3)NCc1cccc(Cl)c1	VP16 counter inconclusive, RORgamma inh 13µM
O=C(CCSc1nnc(-c2ccccc2)o1)N1CCOCC1	ELG1 DNA repair inconclusive
